Hit rate of the full screen: of about 330,000 compounds, about 5,800 (1.8%) were called active. This is one part of a sample in which actives are shown more often than they occur. Cut-off read from the data, not from the text of the source: active = inhibition mostly above about 38% (no sharp cut-off); inactive = mostly below about 40%.
biological target: Orexin/Hypocretin receptor type 1 (Homo sapiens) (UniProt O43613); assay: blocks the human orexin 1 receptor (AID 485270); details: OX1R-expressing cells, FRET antagonist read-out; at 6.6 µM; stronger effect = higher value;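 note: 0% = agonist challenge alone and 100% = reference antagonist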
Sequence (O43613 whole entry, looked up): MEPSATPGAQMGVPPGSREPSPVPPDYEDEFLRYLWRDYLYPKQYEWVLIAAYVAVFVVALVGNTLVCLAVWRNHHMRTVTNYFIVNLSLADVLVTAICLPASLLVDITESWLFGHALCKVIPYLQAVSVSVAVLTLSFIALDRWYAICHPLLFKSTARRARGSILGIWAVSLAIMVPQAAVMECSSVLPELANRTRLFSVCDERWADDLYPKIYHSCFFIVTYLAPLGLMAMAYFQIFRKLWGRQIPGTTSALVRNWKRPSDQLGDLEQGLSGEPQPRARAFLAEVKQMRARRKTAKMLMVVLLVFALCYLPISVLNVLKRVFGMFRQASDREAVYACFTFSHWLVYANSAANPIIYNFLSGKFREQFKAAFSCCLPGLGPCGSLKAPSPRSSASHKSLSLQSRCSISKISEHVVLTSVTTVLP

inhibition, active:
CCCCN(CC)C(=O)C1CCCN(S(=O)(=O)c2cccc3nsnc23)C1 (stereo not given) 39.7%
O=C(C1CCCN(S(=O)(=O)c2ccc([N+](=O)[O-])cc2)C1)N1CCCCC1 (stereo not given) 66.7%
O=C(NCc1ccco1)C1CCCN(S(=O)(=O)c2cccc3nonc23)C1 (stereo not given) 95.8%
Fc1ccc(-n2c(Cc3ccccc3)nnc2SCc2nc(-c3ccc(Cl)cc3)no2)cc1 35%
O=C(N/N=C/c1ccc([N+](=O)[O-])cc1)C(=O)N1CCCC1 45.8%
CCCOc1ccc(Cc2c(Cl)nc(SC)nc2NC)cc1 48.2%
O=C(C1CCC1)N1CCN(S(=O)(=O)c2ccc([N+](=O)[O-])cc2)CC1 43.9%
O=C(Nc1sc2c(c1-c1nc3ccccc3[nH]1)CCCC2)C1CC1 46.5%
COC(=O)c1sccc1NC(=O)CSc1ccccc1NS(=O)(=O)c1cc(Cl)ccc1Cl 60.7%
C[N+](C)(CCCCCC[N+](C)(C)CCCN1C(=O)c2cccc3cccc(c23)C1=O)CCCN1C(=O)c2cccc3cccc(c23)C1=O 68.8%
Cc1cc(OCCCC(=O)NCCN2C(=O)S/C(=C\c3cccnc3)C2=O)ccc1Cl 97.5%
O=C(Nc1ccc2sc3ccccc3c(=O)c2c1)c1ccccc1Cl 86.1%
O=C(CN1C(=O)/C(=C/c2ccccc2F)Sc2ccccc21)NCc1cccnc1 46.6%
N#Cc1nc(-c2cccc3ccccc23)oc1N 71.4%
CC(NCC(=O)Nc1ccccc1C(=O)NC1CC1)c1ccccc1Cl (stereo not given) 29.4%
COc1cccc(NC(=O)CN(C)C(=O)c2ccccc2CCc2ccccc2)c1 67.5%
CCOc1ccc(/C=C/C(=O)OCC(=O)c2ccccc2OC)cc1OC 62.2%
COc1cccc(C(=O)NC(=O)Nc2nc(C)cc(C(F)(F)F)n2)c1 64.4%
O=[N+]([O-])c1c(NCCO)cc(Sc2nc3ccccc3s2)c2nonc12 90.3%
CCC(=O)OCCNc1nc(-c2ccccc2)nc2ccccc12 48.8%

inhibition, inactive:
O=C(COC(=O)c1cccnc1Cl)NC(=O)NC1CCCCC1 0.57%
COc1ccc(C(CNC(=O)c2cccc(NS(=O)(=O)c3ccc(C)c(F)c3)c2)N2CCCC2)cc1 (stereo not given) 6.44%
O=C(NN=C1CCC(=NNC(=O)c2cccnc2)CC1)c1cccnc1 1.73%
Cc1ccc2c(c1)NC(=O)[C@@]1(C)[C@@H](c3ccccc3)[C@H]3COc4ccc(Cl)cc4[C@@H]3N1C2=O 27.8%
CC(=O)c1ccc(NC(=O)Nc2ccc([N+](=O)[O-])cc2C)cc1 26%
Cc1onc(-c2ccccc2Cl)c1C(=O)OCC(=O)c1ccccc1 21.4%
COc1ccc(CCn2c(NN=C3CCCC3)nc3c2c(=O)[nH]c(=O)n3C)cc1 18.2%
O=C(COC(=O)c1ccc(F)c(S(=O)(=O)N2CCOCC2)c1)NCc1ccc2c(c1)OCO2 7.1%
COC(=O)Cn1c(O)c(N=NC(=O)OC)c2ccccc21 41.9%
CC(=O)NC(CC(=O)Nc1ccc(S(=O)(=O)N2CCOCC2)cc1)c1ccccc1 (stereo not given) 6.07%
O=C(NCCc1ccco1)c1ccc(OCc2cn3ccccc3n2)cc1 8.69%
O=[N+]([O-])c1ccccc1Nc1ccc(O)cc1 50.7%
COc1ccc(NC(=O)C2COc3ccccc3O2)cc1 (stereo not given) 3.74%
Cc1ccc(NC(=O)C2CCCN2S(=O)(=O)c2cccc3cccnc23)c(C)c1 (stereo not given) 21.6%
Cc1nn(Cc2ccccc2)c(Cl)c1C(=O)OC1CCOC1=O (stereo not given) 21.6%
COc1ccc(CCNC(=O)COC(=O)Cc2ccccc2F)cc1 2.3%
C[C@H](NS(=O)(=O)c1ccc(Cl)cc1)C(=O)OCC(=O)N1CCOCC1 1.59%
CC(NC(=O)c1ccccc1C(=O)O)c1ccc(-n2ccnc2)cc1 (stereo not given) 14.7%
NC(=O)Nc1ccc(C(=O)OCC(=O)NC2CCCc3ccccc32)cc1 (stereo not given) 19.8%
O=C(COC(=O)/C=C/c1cccc(Cl)c1)NCc1cccs1 5.6%
Cc1nnc2n1N=C(c1ccccc1)CS2 -1.51%
Cn1cccc1C(=O)OCC(=O)c1ccc(Br)s1 5.79%
COc1cccc(NC(=O)CSc2nnc(C3CCCCC3)n2N)c1 6.23%
Cc1ccc2c(c1)c1ncn(Cc3ccc(F)cc3)c(=O)c1n2C 8.56%
CN1C(=O)[C@H]2[C@@H](/C=C/c3ccccc3)N3C(=O)CN(Cc4ccc(-c5ccccc5)cc4)C(=O)[C@@]3(C)[C@H]2C1=O -0.45%
Cc1ccc(N2C(=O)N3[C@@H]4c5ccccc5OC[C@@H]4[C@@H](c4ccccc4)[C@@]3(C)C2=O)cc1 4.13%
O=C1N[C@H](Cc2c[nH]c3ccccc23)COC(=O)[C@H](Cc2ccc(F)cc2)C/C=C\C[C@H]1CC(=O)N(CCO)Cc1ccccc1 -2.83%
CC(Oc1ccc2c(-c3ccccc3)cc(=O)oc2c1)C(=O)NC(Cc1c[nH]c2ccccc12)C(=O)O (stereo not given) 12.5%
COc1ccc(OCC(=O)NNC(=O)C2CCC2)cc1 -2.24%
CCCC(=O)Nc1ccc2c(c1)nc(CCNC(=O)c1ccco1)n2C 7.62%
COc1ccc(CNC(=O)C(NS(=O)(=O)c2cccc3nsnc23)C(C)C)cc1 (stereo not given) 26.5%
Cc1cccc(NC(=O)C2CCN(S(=O)(=O)c3cccc4cccnc34)CC2)c1 7.8%
O=C(Cn1cc(C(F)(F)F)ccc1=O)Nc1ccc2c(c1)OCCO2 1.4%
C#CCOCCOCCOCCNc1nc(N2CCN(C(=O)C([C@@H](C)O)n3cc([C@@H](N)CCCCN)nn3)CC2)nc(N2CCN(C(=O)[C@H](CCCCN)n3cc(CN)nn3)CC2)n1 (stereo not given in full) 6.34%
Cc1cccc(NC(=O)c2ccc(S(=O)(=O)N(C)c3ccccc3)cc2)n1 9.18%
CC1O[C@@H](OC2C(O)C(C)O[C@H](OC(=O)[C@]34CCC(C)(C)C[C@H]3C3=CCC5[C@@]6(C)CC(O)C(O[C@@H]7OC(CO)C(O)[C@@H](O)[C@@H]7O)[C@@](C)(C(=O)O)C6CC[C@@]5(C)[C@]3(CO)CC4)C2O[C@H]2OC(C)[C@@H](O[C@@H]3OCC(O[C@@H]4OC(CO)C(O)[C@H](O)C4O)[C@@H](O)[C@@H]3O)[C@H](O)C2O)C(O)C(O)C1O (stereo not given in full) 10.6%
O=C(CCNC(=O)c1ccccc1Cl)NN=Cc1ccco1 9.66%
CSCCC1NC(=O)N(CC(=O)Nc2cccc(S(=O)(=O)N3CCCCCC3)c2)C1=O (stereo not given) 12.6%
Cc1ccc(S(=O)(=O)N2C[C@@H]3CCCC[C@@H]3[C@@H](C)[C@H]2c2cn(Cc3ccccc3)c3ccc(F)cc23)cc1 3.67%
COCc1ccc(C(=O)NC2CC(C)(C)Cc3c2cnn3-c2ccc(C)cc2)o1 (stereo not given) 34.1%
O=C(NCc1ccc2c(c1)OCO2)c1c(-c2ccsc2)sc2ccccc12 35.8%
CCOC(=O)C1=C(C)N(C[C@@H]2CC[C@@H](Cc3ccc(-c4ccccc4)cc3)O2)C(=O)NC1c1ccc([N+](=O)[O-])cc1 (stereo not given in full) 5.68%
O=C(Nc1cc(S(=O)(=O)N2CCOCC2)ccc1N1CCOCC1)c1c(F)cccc1Cl 8.73%
Cc1ccccc1-n1cc(CNC(=O)C2CCC(=O)N(C3CC3)C2)cn1 (stereo not given) 15.2%
Cc1ccc(NC(=O)CSc2nnc(-c3cnccn3)n2Cc2ccco2)cc1C 18.9%
COc1cccc(/C=C2\C=C(c3ccc(C)cc3)OC2=O)c1OC(C)=O -6.31%
Cc1ccccc1-c1ccc(Nc2ccc(C(=O)N3CCOCC3)cc2)nn1 20.7%
O=C(/C=C/c1ccco1)Nc1ccc(Oc2ccccc2)cc1 62.7%
CC(C)CC1NC(=O)c2cc(Cl)ccc2-n2c1nc1ccccc1c2=O (stereo not given) 4.11%
Cc1cc(C(=O)Cn2cnc3cc([N+](=O)[O-])ccc3c2=O)c(C)n1CC1CCCO1 (stereo not given) 53.2%
O=C(N/N=C/c1ccc(Cl)c(Cl)c1)c1ccc2nc[nH]c2c1 31.8%
COc1cc(/C=C/C(=O)OCC(=O)c2ccccc2)cc(OC)c1OC 7.01%
Cc1c(/C=N/N2C(=O)C3C4C=CC(C4)C3C2=O)c2ccccc2n1C (stereo not given) 1.17%
CCOc1ccccc1Nc1nnc(SCC(=O)NCC2CCCO2)s1 (stereo not given) 6.79%
C=CCSc1nnc(NC(=O)c2ccc(NC(C)=O)cc2)s1 5.19%
Cc1cc(-c2ccc(C)c(S(=O)(=O)NCCCN(Cc3ccccc3)C(C)C)c2)on1 22.4%
Cc1ccc(CNC(=O)Cn2cnc3c(NCc4ccccc4)ncnc32)o1 13.2%
Cc1c(NC(=O)C(C)Oc2cccc(Cl)c2)c(=O)n(-c2ccccc2)n1C (stereo not given) 16%
O=C(COC(=O)c1ccco1)Nc1ccc(Cl)cn1 1.22%
CC(Sc1ccccc1F)C(=O)Nc1cccc(S(=O)(=O)N2CCOCC2)c1 (stereo not given) 9.63%
C[C@H](CO)N1C[C@H](C)[C@H](CN(C)C(=O)Nc2ccc(C(F)(F)F)cc2)Oc2c(NC(=O)c3ccncc3)cccc2C1=O 12.5%
O=C(CSc1ncn[nH]1)Nc1ccc(Br)cc1Br 5.47%
C=CC[C@@H](Cc1ccc(F)cc1)C(=O)OC[C@H]1CCCN1C(=O)[C@H](CC=C)CC(=O)N(CCO)Cc1ccccc1 5.09%
O=C(Cc1ccccc1)n1nc(-c2ccccc2)nc1NCc1ccco1 16.1%
CN(C)C(=O)CCc1ccc2c3c([nH]c2c1)[C@]1(C)[C@@H](C(=O)N2CCCCC2)C[C@H](CC(=O)NCCC2=CCCCC2)C(=O)N1CC3 10.5%
CC(=O)N1c2ccc(S(=O)(=O)N3CCCC(C(=O)Nc4cccc(Cl)c4)C3)cc2CC1C (stereo not given) 2.16%
Cc1nc(N2CCOCC2)nc2c1CCCC2 5.29%
Cc1ccc2cc(CCNC(=O)c3c(-c4ccccc4Cl)noc3C)c(=O)[nH]c2c1 6.94%
C[C@H]1COC(=O)[C@H](CC(=O)OC(C)(C)C)C/C=C\C[C@@H](CC(=O)N[C@H](CO)Cc2ccccc2)C(=O)N1 0.64%
CN1CCN(/N=C2/C(=O)Nc3ccc([N+](=O)[O-])cc32)CC1 72.6%
